The list is not random: actives were taken first. Their share in the collection is about 4.8%.
AI-2 QS modul = Vibrio harveyi AI-2 quorum sensing modulators, primary screen, JMH597 strain, luminescence/OD600 ratio; Vibrio harveyi JMH597 AI-2 luminescence/OD600 ratio, 9 h; stronger effect = lower value; strain lacks LuxN and CqsS sensors; 0 = neutral-control median; activity change, % at 7.5 µM; 300,000 compounds, 0.4% hits; AID 2094, 2009; in the data active = activity change below about -75%, passing the limit was not always enough; inconclusive = no clear call, values can overlap the other calls;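 also: luminescence divided by OD600 gain over 9 h not by final OD600 alone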
Mot1-301 SUMO = yeast Mot1-301 growth rescue at high temperature, primary screen, SUMOylation pathway inhibitor project, S. cerevisiae, ATP luminescence, 38.5C. S. cerevisiae Mot1-301 growth rescue; percent above DMSO median, 100 means doubled. 320,000 compounds, 1% hits. growth rescue, % at 18.8 µM;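 active = every valid replicate shows activation above 250% relative to neutral control wells; inactive = the rest, any valid replicate at or below 250%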;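 also: OY570 slx delta 5 strain wells were the positive control but not used for scaling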
ALR inh = inhibitors of human ALR sulfhydryl oxidase, primary screen, biochemical, H2O2 detection, HRP-luminol luminescence, single point; purified ALR, DTT oxidation; inhibition, % (concentration not given with the values); 290,000 compounds, 3.8% hits; AID 485317, 2010;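 active = mean replicate inhibition above about 79%, with every replicate also reaching it, limit read from the data; inconclusive = only one of the two criteria met; inactive = mean below limit and not every replicate reaching it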
Target sequence (P55789 whole entry, looked up): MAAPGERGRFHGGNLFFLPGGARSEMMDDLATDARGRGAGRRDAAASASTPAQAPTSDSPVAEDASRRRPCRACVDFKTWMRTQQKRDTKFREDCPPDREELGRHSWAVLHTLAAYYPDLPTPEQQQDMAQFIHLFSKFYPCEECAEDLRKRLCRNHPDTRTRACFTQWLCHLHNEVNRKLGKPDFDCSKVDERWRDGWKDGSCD
HIF activator = HIF pathway transcriptional activators, primary screen, cell-based, U2OS HRE-luciferase, luminescence. U2OS HRE-luciferase reporter; normalized: DMSO 0%, desferrioxamine 100%. activation, % at 7.5 µM (by protocol). 300,000 compounds, 0.32% hits. AID 1910, 2009;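 active = mean activation of at least 10% of the iron chelator positive control signal, with at least half of replicates also reaching 10%; inconclusive = mean and replicate majority disagree about reaching 10%; inactive = mean and most replicates under 10%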
Yeast Mot1 SUMO = growth restoration of Mot1-301 yeast on galactose, dose response, SUMO pathway inhibitor project, whole organism, S. cerevisiae, ATP luminescence, cherry-picked samples; S. cerevisiae Mot1-301 galactose growth, 24 h; -100 = growth of slx-deleted rescue strain; AID 493004, 2010; growth activity, percent, % at 42 µM; shares compounds with Mot1-301 SUMO; 2,300 tested, under 10 active;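 active = Signal drops as the depositor expects, and the fitted half-maximal dose is no more than ten times the top valid tested dose; inconclusive = Poor fit, or a flat curve whose signal drops by 30% to 70%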;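 also: more negative values mean stronger growth rescue toward the control strain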
Numbers without * were called inactive; ? = inconclusive; . = no result given; + = active, no number; [ ] = remark or other dose.

SMILES	AI-2 QS modul	Mot1-301 SUMO	ALR inh	HIF activator	Yeast Mot1 SUMO
COc1ccc(Oc2ccc3c(C(F)(F)F)cc(C(F)(F)F)nc3n2)cc1	31	15	-4	-1	.
Cc1occc1-c1nnc(SCC(=O)N2CCN(c3ccccc3)CC2)n1C	10	495*	25	0	0
COc1ccc(S(=O)(=O)N2CCCC2CNC(=O)C(=O)NCc2ccccn2)cc1 (configuration not stated)	69	440*	-2	-37	0
CN1c2ccccc2-c2nc3ccccc3n2C1c1ccncc1 (configuration not stated)	18	635*	4	-3	0
O=C(O)c1ccccc1NS(=O)(=O)c1ccc2c3c(cccc13)C(=O)N2	31	-12	-17	0	.
COCC(=O)n1nc(NCc2ccc(OC)cc2)nc1NCc1ccc(OC)cc1	10	394*	-8	0	0
O=C(/C=C/c1ccco1)Nc1ccc(-c2nc3ccccc3[nH]2)cc1	45	-12	-9	3	.
COc1ccc(CN2CC(=O)N(c3ccccc3C)C2=S)cc1OC	9	672*	-2	-1	-1
Fc1cccc(Cl)c1CSc1nnc(CN2CCOCC2)n1-c1ccccc1	19	551*	-3	0	0
CN(C)C(=O)CSc1nc2ccc(N3C(=O)c4ccccc4C3=O)cc2s1	15	562*	-6	0	0
Cc1c(C(=O)NC(C)c2ccc(-n3ccnc3)cc2)cccc1[N+](=O)[O-] (configuration not stated)	27	407*	-2	-1	0
Cc1cc(C(C)(C)C)cc(C)c1COC(=O)CN1C(=O)NC2(CCCC2)C1=O	.	-4	-2	.	.
c1ccc2nc3c(nc2c1)OCC1CCCCN31 (configuration not stated)	17	360*	-7	-14	0
COc1ccc(NC2CCCN(C(=O)C3(C)CCCCC3)C2)cc1OC (configuration not stated)	8	-5	-3	-1	.
O=C(Nc1ccc2nc(-c3ccc4nc[nH]c4c3)[nH]c2c1)c1cccs1	32	465*	-4	0	0
Cc1cccc(CSc2ccc(-c3ccco3)nn2)c1	-70	668*	98*	2	0
COc1cccc(Nc2c(F)c(OC)c(F)c(F)c2C(=O)O)c1	16	0	21	.	.
O=C(CSc1nnc(SCc2ccccc2)s1)N/N=C/C=C/c1ccccc1[N+](=O)[O-]	1	0	-11	0	.
O=C(NC(=O)c1cnccc1C(F)(F)F)Nc1ccccc1	7	-2	-26	0	.
CC[n+]1c(/C=C(\C)SC)sc2ccccc21	-1	540*	13	.	-1
CN(CC(=O)Nc1cccc(F)c1)CC(=O)Nc1cccc(S(=O)(=O)N2CCCCCC2)c1	-1	5	-1	0	.
C=CCN1C(=O)/C(=C\C=C2\N(C)c3ccccc3C2(C)C)SC1=S	29	3	0	-1	.
CCOc1ccc(NC(=O)CSc2nc(=O)n(Cc3ccccn3)c3c2CCC3)cc1	80	-3	?	0	.
CCCOc1ccc([N+](=O)[O-])c(N)c1	-46	788*	-3	-1	0
Cc1ccc2nc(SCC(=O)Nc3cccc(S(N)(=O)=O)c3)[nH]c2c1	-1	741*	.	0	0
SMILES	AI-2 QS modul	Mot1-301 SUMO	ALR inh	HIF activator	Yeast Mot1 SUMO
O=C(c1ccccc1F)N1CCCc2ccccc21	-9	495*	0	-25	0
COc1ccc(CCNC(=O)CC2C(=O)NCCN2CC(C)(C)C)cc1 (configuration not stated)	19	770*	2	0	0
COc1ccc(C(=O)c2c(C)c3cc(C)ccc3n2CC(O)CN2CCOCC2)cc1 (configuration not stated)	0	924*	-8	0	-1[21 µM]
Cc1ccccc1P(=O)(CO)c1ccccc1C	1	414*	-4	0	1
C=Cc1ncc(OC)c2c1[nH]c1ccccc12	23	-16	42	0	.
C=CCNC(=O)c1onc(CSc2cccc(C)c2)c1C(=O)O	9	775*	5	0	1
COc1ccc(CCNC(=O)C/C(C)=N/NC(=O)COc2ccc(C)cc2Br)cc1OC	-3	904*	2	1	0
Cn1nnc(NC(=S)NC(=O)c2cccc3c(Cl)cccc23)n1	-2	-1	3	0	.
CC(C)(C)n1nnnc1C(c1cccnc1)N1CCOCC1 (configuration not stated)	20	8	.	0	.
COc1ccc(-c2cc(C(=O)Nc3c(F)cc(F)cc3Br)no2)cc1	20	115	4	1	.
CCC(=O)NC(c1ccc(C)cc1)c1cc(Cl)c2cccnc2c1O (configuration not stated)	.	-6	-8	.	.
COc1ccc(-c2csc(NC(=O)CS(=O)(=O)c3ccc(F)cc3)n2)cc1OC	7	555*	-11	0	0
COc1ccccc1OCCSc1nc2ccccc2n1CCC(=O)O	12	+	4	-3	0
O=C(CCSc1ccccc1)Nc1ncccn1	23	731*	-6	0	0
Clc1ccc2c(N/N=C/c3ccccc3Br)ccnc2c1	10	-5	-1	.	.
CC(C)c1ccc(NC2(C#N)C(=O)Nc3ccccc32)cc1 (configuration not stated)	38	5	8	-2	.
CN(C(=O)COC(=O)c1cc(-c2ccc(Cl)s2)nc2ccccc12)C1CCS(=O)(=O)C1 (configuration not stated)	20	511*	0	-57	1
CCOc1ccc(S(=O)(=O)N2CCC(C(=O)N3CCN(c4ccccc4)CC3)CC2)cc1	30	487*	.	-1	0
CN1C(=O)c2ccc(NC(=S)NC(=O)C(C)(C)C)cc2C1=O	3	439*	20	1	0
CCN(CC)c1ccc(/C=N/O)cc1	-3	-25	.	0	.
N#CC1(NC(=O)CSc2nc3ccc([N+](=O)[O-])cc3s2)CCCCC1	13	-7	-16	-2	.
Cc1ccc(Sc2ncccc2[N+](=O)[O-])cc1	3	-16	-26	-2	.
Cc1cc2c(SCC(=O)NCC3CCCO3)ncnc2s1 (configuration not stated)	6	.	.	0	.
Cc1cccc(C)c1NC(=O)CNC(=O)C1CC(=O)N(Cc2ccccc2)C1 (configuration not stated)	13	-9	.	0	.
O=C(O)CCc1ccc(-c2ccccc2)n1NC(=O)c1cccs1	32	670*	15	0	1
CCCCN(C(=O)C1=COCCO1)c1c(N)n(Cc2ccccc2)c(=O)[nH]c1=O	.	521*	1	0	-1
